Data reported in PubChem BioAssay AID624352 (Sanford-Burnham Center for Chemical Genomics, 2012).
About 2,600 (0.72%) of roughly 360,000 compounds were called active.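 The calls were made as follows: active = inhibition of the luminescence signal of 40% or more relative to plate controls, in a single-dose primary screen at 18.75 µM; inactive = the rest.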 What follows is part of a selection rich in actives, with near analogues and random picks from the rest.

Assay: HIF-2a reporter inhibitors, primary screen, luminescence, 786-0 RCC cells (AID 624352)
Conditions: 786-0 RCC cells HIF-2a reporter, luciferase luminescence, overnight; at 18.8 µM; active compounds read high

inhibition, active:
COc1cc2c(cc1O)C(SC)=NC(C)(C)C2 89.4%
Cc1ccc(-c2cn3cc(C)ccc3n2)cc1 71.3%
COC(=O)CCNc1ccc2c(c1)OCCO2 42%
COc1ccc(-c2cc(C(F)(F)F)nc(S(C)(=O)=O)n2)cc1OC 94.1%

inhibition, inactive:
COc1ccc(OC)c(NC(=O)C2CCCN2S(=O)(=O)c2cccc3nsnc23)c1 (stereo not given) 16.7%
Cc1nc(N=C(N)N)nc2c(C)cccc12 15%
Cc1cccc(OCCC(=O)Nc2cc(S(=O)(=O)N3CCCCC3)ccc2N2CCOCC2)c1 -42.8%
Cc1ccc2nc(-c3ccccc3)c(CC3CCCCC3)n2c1 -173%
OCCCNc1nccc(-c2cc(Nc3cccc(Cl)c3)ncn2)n1 -18.5%
COCCNC(=O)c1ccc2c(c1)ncn2-c1ccc(C)c(Cl)c1 -31.7%
O=C(CCS(=O)(=O)c1ccccc1)NC1CCCC1 -146%
C=CCC[C@@H](Cc1ccc(F)cc1)C(=O)O[C@H](CNC(=O)[C@H](CC=C)CC(=O)N(CCO)Cc1ccccc1)c1ccccc1 12.7%
CN(C(=O)c1cccc(NC(=O)Cc2cccc(NC(=O)C3CCCN(C(=O)C4CC4)C3)c2)c1)C1CCC1 (stereo not given) 11.8%
O=C(c1ccccc1Cl)N(Cc1ccccc1F)N1C(=O)CCCC1=O 16.7%
COc1ccc(/C=N/N=C/c2c[nH]c(=O)c(C#N)c2Nc2ccccc2)cc1 22.7%
CC1=NC2(CCCc3c2no[n+]3[O-])N(O)C1(C)C (stereo not given) -5.63%
CCOc1ccc(OCC(=O)Nc2c3c(nn2C(C)(C)C)CS(=O)(=O)C3)cc1 -1.94%
O=C(O)CC(SCC(=O)Nc1ccc(Br)cc1)C(=O)O (stereo not given) 2.54%
Cc1cc(C(=O)COC(=O)CNC(=O)c2ccc(F)cc2)c(C)n1Cc1ccco1 -47.3%
O=C(NCc1cccs1)c1ccc(CS(=O)Cc2ccccc2Cl)o1 (stereo not given) -0.00949%
COC(=O)c1ccc(OC(=O)c2cnccn2)cc1 17.4%
CC1(C(=O)Nc2ccc3c(c2)OCCO3)CN(S(C)(=O)=O)CC(=O)N1Cc1cccc(F)c1 (stereo not given) 11.6%
NS(=O)(=O)c1ccc(CNC(=O)c2ccc(Cl)cc2[N+](=O)[O-])cc1 2.46%
CN1OC[C@@H]2CN(S(=O)(=O)c3cccc4ccccc34)[C@H](c3ccc(N4CCCCC4)cc3)C[C@@H]21 7.35%
Cc1cc(C)c(SCCc2ccncc2)c(C)c1 10%
